According to publication PMC10163288:
Only a sample is shown. No count for the full screen is at hand. Unmarked numbers belong to inactive results.

B1: il10ra_site1_sap_15_mot_HHH_b2_04646_000000019_0001_1_20_H_._HHH_b1_08112_af2_0001_0000300009_0000001_0_0001 (protein)
chain: SSSSDVEEEVEELLEQAEELARRGNPEEAYKLLKEAAELASEANDPELQRLVVEVSRRVIGSSSS
B2: il10ra_site1_sap_24_mot_HHH_b1_04771_000000013_0001_40_56_H_._HHH_b2_02918_af2_0001_0000100007_0000001_0_0001 (protein)
chain: SSSSDDEERVKQAIRFARWLLENGDKEAAKRIVEAAQDIARKGGNEELVQELEELEEEIKSSSSS
B3: il10ra_site1_sap_20_mot_HHH_b1_04573_000000273_0001_43_57_H_._HHH_b2_07679_0001_0000100005_0000002_0_0001 (protein)
chain: SSSSSDENEEIYRLLREAAEALANGNPEEAREIVEQAVELAEEANSQVLLFNAEYLLRQINSSSS
B4: il10ra_site1_sap_24_mot_HHH_b1_00999_000000080_0001_41_55_H_._HHH_b1_05694_af2_0001_0000300017_0000001_0_0001_af2pred_dldesign_0_af2pred (protein)
chain: SSSSDPQRVVELIHEANRLVDEGRLDEAERLLEEALRLARAADDAELAAAVEKALAFVRSLSSSS
B5: il10ra_site1_normal_mot_HHH_b1_00999_000000080_0001_41_55_H_._HHH_b1_02815_0001_0000700030_0000002_0 (protein)
chain: SSSSDEEEERSKELLEELEELLRRGDQHRFLRLLQHIVRFAFEVSDEELLHEVWRLAREFGSSSS
B6: il10ra_site1_normal_mot_HHH_b1_05357_000000034_0001_23_39_H_._HHH_b2_00878_af2_0001_0000100001_0000001_0_af2pred_0001 (protein)
chain: SSSSSSDLEEEVEKLLEEAEKIEDQLRLAYVLTRAYAVANRLNDPELRELIREVAKKLSSSSSSS
B7: il10ra_site1_normal_mot_0cd074c2d6d3de76f1399c5a775575d2_0001_1_af2_000000000_0001_16_30_H_._a6da520ff4a02840130205282d0b8d49_0001_0001_0000200007_0000001_0_af2 … (protein)
chain: SREQAILYAAIVASGGDEDRIEHLLEIYYEFTGDPAVKEVLERLRAAKAAGIPAEELLKQLEAEN
B8: il10ra_site1_sap_20_mot_HHH_b1_01886_000000262_0001_1_18_H_._HHH_b1_05552_af2_0001_0000500031_0000001_0_0001_af2pred_dldesign_0_af2pred (protein)
chain: SSSSSDLAAVLAEAEALFARSKTVSPEEKEVILQRIVDLALKHENLEVAKLANELLKELSSSSSS
B9: il10ra_site1_sap_25_mot_2c1a291787c6f40772924d4e9068d803_0001_af2_000000187_0001_34_48_H_._HHH_b2_07308_af2_0001_0000400007_0000002_0_0001_af2pred_0001 (protein)
chain: SSSSSTREEVIKRVIELLREARRIEDPEEREEVLEEAHRLAEEGNNELLKFIVESLERKLSSSSS
B10: il10ra_site1_sap_16_mot_HHH_b2_06643_000000103_0001_1_18_H_._HHH_b2_07694_0001_0000100008_0000001_0_0001_af2pred_0001 (protein)
chain: SSSSSSEEEELAELALRLLVEALQHGDPELREEIKELIEEAEKVGDERVVRLLRAALRALSSSSS
B11: il10ra_site1_normal_mot_8756ee2cf497b5429c717dfc0c0bcfd6_0001_000000186_0001_1_13_H_._HHH_b2_05079_af2_0001_0000100002_0000002_1_af2pred_dldesign_0_af2pred (protein)
chain: SSSSSSELEELKNLIKEIAELLYEGKPEEARELLEKAEELAKKLGNKTALATLDYLRRQIESSSS
B12: il10ra_site1_sap_25_mot_HHH_b2_05323_000000159_0001_1_18_H_._HHH_b1_08298_af2_0001_0000500034_0000001_0_0001 (protein)
chain: SSSSDEELQEAFELLREAVEALLDGNPEEAEKLLEEARKLAEEAGNRLLRWQIEWLLEKVRSSSS
B13: il10ra_site1_normal_mot_HHH_b2_00441_000000147_0001_1_18_H_._HHH_b1_04947_af2_0001_0000200007_0000001_0_af2pred_0001 (protein)
chain: SSSSDEYLKKAIRALFRAIKRAIELGDEEVVRLALKDLRFLAREHNDEEAEELLKELEELLSSSS
B14: il10ra_site1_normal_mot_HHH_b2_00984_000000042_0001_1_20_H_._HHH_b2_07534_0001_0000600066_0000001_1 (protein)
chain: SSSSDEEEKRLEELLEEVRELLERGDPERAARLAQELLRHIFRASDEEALQELWELIKREASSSS
B15: il10ra_site1_normal_mot_HHH_b2_03328_af2_000000127_0001_1_19_H_._HHH_b1_03894_0001_0000100001_0000001_0 (protein)
chain: SSSSSSNELYELSREALELFANGNPEEAQRVVEEAIELAEELGNRVILFTLRHLLRVISSSSSSS
B16: il10ra_site1_normal_mot_HHH_b1_08477_000000091_0001_40_57_H_._HHH_b2_05084_0001_0000800035_0000001_0 (protein)
chain: SSSSDIAEETARFLLEMAERLIEQGNPEYARQALRFALRLARDAGNPELEEEIQKLLEELGSSSS
B17: il10ra_site1_normal_mot_HHH_b2_06857_af2_000000179_0001_42_54_H_._HHH_b2_07752_af2_0001_0000500038_0000002_0 (protein)
chain: SSSSNELHEELYELIRKAAELARNGNPEEAEKVLEEARKIAEELNNELAEFQIRFLERLLSSSSS
B18: il10ra_site1_sap_4_mot_HHH_b2_01447_af2_000000258_0001_1_20_H_._HHH_b1_07772_0001_0000100001_0000002_0_0001 (protein)
chain: SSSSDTRELYRLSREAMELLARGNPEEAEKVLEEAIEIAREAGDFNFLFNLEHVLKVIEQSSSSS
B19: il10ra_site1_sap_15_mot_HHH_b2_05813_000000266_0001_1_19_H_._ems_3hC_1310_0001_af2_0001_0000600040_0000002_0_0001 (protein)
chain: SSSSADEEFEFTREKYEEARELLQNGNPEEAEEVLEEAREYLKEAGNWAALFAVEVLLKQLSSSS
B20: il10ra_site1_normal_mot_HHH_b2_02537_000000065_0001_1_20_H_._HHH_b1_07925_0001_0000100001_0000001_0 (protein)
chain: SSSSTDEVFEFTRRVIEEASELFRNGNPEEAERVLEEAREYLEELGDELALRSVEHLLRAISSSS
B21: il10ra_site1_sap_19_mot_HHH_b1_05214_000000232_0001_38_57_H_._HHH_b2_00758_0001_0000400024_0000001_0_0001 (protein)
chain: SSSSDIRELYELSREAVELRHEGNPEEAEKVVEEAEELARELNNRVLLAVIEWLREAIETSSSSS

Molecular target: il10ra, Q13651
Sequence (Q13651 whole entry): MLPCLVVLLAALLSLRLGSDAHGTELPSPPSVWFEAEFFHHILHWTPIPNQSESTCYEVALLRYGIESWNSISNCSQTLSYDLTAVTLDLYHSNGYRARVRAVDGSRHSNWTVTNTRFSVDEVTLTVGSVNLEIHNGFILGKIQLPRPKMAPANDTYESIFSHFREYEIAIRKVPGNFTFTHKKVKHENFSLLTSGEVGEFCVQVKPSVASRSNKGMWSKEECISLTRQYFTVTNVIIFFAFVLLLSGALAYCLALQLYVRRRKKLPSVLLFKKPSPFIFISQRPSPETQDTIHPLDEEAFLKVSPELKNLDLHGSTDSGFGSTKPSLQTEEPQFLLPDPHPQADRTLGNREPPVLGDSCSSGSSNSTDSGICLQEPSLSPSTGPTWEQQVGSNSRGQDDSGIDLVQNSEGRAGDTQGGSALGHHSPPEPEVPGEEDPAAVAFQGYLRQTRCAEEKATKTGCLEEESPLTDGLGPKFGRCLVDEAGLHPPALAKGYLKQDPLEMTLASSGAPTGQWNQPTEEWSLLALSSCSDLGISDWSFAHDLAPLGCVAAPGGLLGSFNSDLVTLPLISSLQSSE
Test: yeast display titration

Row | Binder | apparent Kd
1 | B1 | no binding seen
2 | B2 | no binding seen
3 | B3 | no binding seen
4 | B4 | no binding seen
5 | B5 | no binding seen
6 | B6 | no binding seen
7 | B7 | no binding seen
8 | B8 | no binding seen
9 | B9 | no binding seen
10 | B10 | no binding seen
11 | B11 | no binding seen
12 | B12 | no binding seen
13 | B13 | no binding seen
14 | B14 | no binding seen
15 | B15 | no binding seen
16 | B16 | no binding seen
17 | B17 | no binding seen
18 | B18 | no binding seen
19 | B19 | no binding seen
20 | B20 | no binding seen
21 | B21 | no binding seen
